For 13 compounds, Potency and viability results are on record in PubChem BioAssay (NCATS).

Inconclusive results are not listed. Values without a mark were called inactive. Calls of active or inactive are those of the source. Calls come from the whole dose curve; as a rule, active = well fitted curve in the direction sought with a large enough effect; inconclusive = small, poorly fitted or top-dose-only effect, or another doubt; inactive = no such curve, though single readings can be large; an effect the other way counts as inactive or inconclusive.

A short description of test [1]: Quantitative High-Throughput drug screen in 47 multiple myeloma cell lines against the NCATS MIPE library collection: KMS27_JCRB cell viability assay (AID 1918970). Note: nearly all actives have a fitted effect of over 30% in size. Note: potency is the fitted concentration of half-maximal effect. The gist of the method: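 KMS27_JCRB myeloma cells, 500 per well, exposed 48 h at 37 C, 5% CO2 to MIPE 4.0 compounds. Viability from ATP by CellTiter-Glo luminescence, normalized to DMSO (100%) and medium-only (0%) wells.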

A short description of test [2]: Quantitative High-Throughput drug screen in 47 multiple myeloma cell lines against the NCATS MIPE library collection: KMS12PE_JCRB cell viability assay (AID 1918972). Note: nearly all actives have a fitted effect of over 30% in size. Note: potency is the fitted concentration of half-maximal effect. Summed up:
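CellTiter-Glo ATP luminescence gave viability after 48 h compound treatment at 37C of 500 multiple myeloma cells per well. Normalisation used DMSO-only wells as 100% and media-only wells as 0% viability; primary qHTS of approved and investigational drugs.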

Test [3] can be described thus: Quantitative High-Throughput drug screen in 47 multiple myeloma cell lines against the NCATS MIPE library collection: KMS20_JCRB cell viability assay (AID 1918973). Note: nearly all actives have a fitted effect of over 45% in size. Note: potency is the fitted concentration of half-maximal effect. Summed up:
(§1)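 Approved and investigational drugs from MIPE 4.0 were added by pin tool to 500 cells per well. After 48 hours at 37C, ATP-based CellTiter-Glo luminescence indicated remaining viability.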

Test [4] in a line: Quantitative High-Throughput drug screen in 47 multiple myeloma cell lines against the NCATS MIPE library collection: KMS26_JCRB cell viability assay (AID 1918975). Note: nearly all actives have a fitted effect of over 45% in size. Note: potency is the fitted concentration of half-maximal effect. The gist of the method:
(§2)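 We plated 500 myeloma cells per well, pinned in MIPE 4.0 compounds, and incubated for 48 hours at 37C. ATP was then quantified with CellTiter-Glo, with DMSO and media-only wells defining 100% and 0%.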

A short description of test [5]: Quantitative High-Throughput drug screen in 47 multiple myeloma cell lines against the NCATS MIPE library collection: MMM1_PLB cell viability assay (AID 1918976). Note: potency is the fitted concentration of half-maximal effect; nearly all actives have a fitted effect of over 35% in size. The gist of the method: (§3)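 ATP-based CellTiter-Glo luminescence after 48 h drug exposure (37 °C, 5% CO2) of 500 myeloma cells per well. DMSO-only wells set 100% viability, media-only wells 0%; MIPE 4.0 library added by pin tool.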

Test [6] in a line: Quantitative High-Throughput drug screen in 47 multiple myeloma cell lines against the NCATS MIPE library collection: KMS28PE_JCRB cell viability assay (AID 1918983). Note: nearly all actives have a fitted effect of over 35% in size. Note: potency is the fitted concentration of half-maximal effect. The gist of the method:
as §3

The nature of test [7]: Quantitative High-Throughput drug screen in 47 multiple myeloma cell lines against the NCATS MIPE library collection: L363_DSMZ cell viability assay (AID 1918984). Note: nearly all actives have a fitted effect of over 40% in size. Note: potency is the fitted concentration of half-maximal effect. Summed up: as §3
Test [8] is described as follows: Quantitative High-Throughput drug screen in 47 multiple myeloma cell lines against the NCATS MIPE library collection: KMS34_JCRB cell viability assay (AID 1918985). Note: nearly all actives have a fitted effect of over 40% in size. Note: potency is the fitted concentration of half-maximal effect. Summed up: as §3
A short description of test [9]: Quantitative High-Throughput drug screen in 47 multiple myeloma cell lines against the NCATS MIPE library collection: OCIMY7_PLB cell viability assay (AID 1918987). Note: nearly all actives have a fitted effect of over 65% in size. The gist of the method: as §3
A short description of test [10]: Quantitative High-Throughput drug screen in 47 multiple myeloma cell lines against the NCATS MIPE library collection: KMS12BM_JCRB cell viability assay (AID 1918971). Note: nearly all actives have a fitted effect of over 35% in size. Note: potency is the fitted concentration of half-maximal effect. Summed up: as §2
Test [11] can be described thus: Quantitative High-Throughput drug screen in 47 multiple myeloma cell lines against the NCATS MIPE library collection: OCIMY5_PLB cell viability assay (AID 1918988). Note: nearly all actives have a fitted effect of over 65% in size. Note: potency is the fitted concentration of half-maximal effect. The gist of the method:
as §3

The nature of test [12]: Quantitative High-Throughput drug screen in 47 multiple myeloma cell lines against the NCATS MIPE library collection: SKMM1_PLB cell viability assay (AID 1919863). Note: nearly all actives have a fitted effect of over 35% in size. Note: potency is the fitted concentration of half-maximal effect. As to conditions: SKMM1 myeloma viability, CellTiter-Glo ATP, 48 h; viability: active compounds read low. The gist of the method: as §3
(In general: ATP-based viability assays read luminescence as a measure of living cells.)

A short description of test [13]: Quantitative High-Throughput drug screen in 47 multiple myeloma cell lines against the NCATS MIPE library collection: MM1S_ATCC cell viability assay (AID 1918980). Note: nearly all actives have a fitted effect of over 45% in size. Note: potency is the fitted concentration of half-maximal effect. The gist of the method: as §3
Test [14] can be described thus: Quantitative High-Throughput drug screen in 47 multiple myeloma cell lines against the NCATS MIPE library collection: LP1_DSMZ cell viability assay (AID 1918982). Note: nearly all actives have a fitted effect of over 35% in size. Summed up: as §3
Test [15] in a line: Quantitative High-Throughput drug screen in 47 multiple myeloma cell lines against the NCATS MIPE library collection: MOLP8_DSMZ cell viability assay (AID 1918977). Note: nearly all actives have a fitted effect of over 45% in size. Note: potency is the fitted concentration of half-maximal effect. The gist of the method: as §3
Test [16] in a line: Quantitative High-Throughput drug screen in 47 multiple myeloma cell lines against the NCATS MIPE library collection: OCIMY1_PLB cell viability assay (AID 1918979). Note: nearly all actives have a fitted effect of over 35% in size. Note: potency is the fitted concentration of half-maximal effect. Summed up: as §3
Test [17] in a line: Quantitative High-Throughput drug screen in 47 multiple myeloma cell lines against the NCATS MIPE library collection: MM1R_ATCC cell viability assay (AID 1918981). Note: nearly all actives have a fitted effect of over 35% in size. Note: potency is the fitted concentration of half-maximal effect. The gist of the method:
as §3

A short description of test [18]: Quantitative High-Throughput drug screen in 47 multiple myeloma cell lines against the NCATS MIPE library collection: OPM1_PLB cell viability assay (AID 1918989). Note: nearly all actives have a fitted effect of over 40% in size. Note: potency is the fitted concentration of half-maximal effect. The gist of the method:
as §3

The nature of test [19]: Quantitative High-Throughput drug screen in 47 multiple myeloma cell lines against the NCATS MIPE library collection: NCIH929_DSMZ cell viability assay (AID 1918978). Note: nearly all actives have a fitted effect of over 35% in size. The gist of the method:
as §3

Test [20] can be described thus: Quantitative High-Throughput drug screen in 47 multiple myeloma cell lines against the NCATS MIPE library collection: KMS21BM_JCRB cell viability assay (AID 1918974). As to conditions: ATP luminescence, 48 h; viability: at 45.8 µM (top of the series) unless noted. Summed up: as §1

Turning to `Cc1cc(O)c2c(c1)C(=O)c1cc(O)cc(O)c1C2=O`, the Potency result in test [1], in [2], in test [3], in [7], in test [8] and in [9] was “inactive” in each case. For the same compound, the Potency is 11.8 µM (active) in [4], 18.7 µM (active) in test [5] and 10.5 µM (active) in test [6].

For `CCCS(=O)c1ccc2nc(NC(=O)OC)[nH]c2c1` (stereo not drawn), in test [1], the Potency entry is “inactive”. The Potency is 20.9 µM (active) in [10], 10.5 µM (active) in [4], 16.6 µM (active) in test [11] and 10.5 µM (active) in test [12].

Consider `Cc1ccc(C(=O)c2cc(O)c(O)c([N+](=O)[O-])c2)cc1`, for which the Potency in [1] was 23.5 µM (active); in [2], 18.7 µM (active); in [3] it was 20.9 µM (active); in [13] it was 20.9 µM (active); in test [7], 16.6 µM (active). Also, the Potency result in test [14], in test [6] and in test [8] was “inactive” each time.

For `C[C@H](Cc1ccc(O)c(O)c1)[C@@H](C)Cc1ccc(O)c(O)c1`, the Potency in test [1] is 9.35 µM (active); in [10], 16.6 µM (active); in test [4] it was 23.5 µM (active); in [5] it was 6.62 µM (active); in test [15] it was 5.26 µM (active); in [16], 18.7 µM (active). The Potency is 20.9 µM (active) in [13]; 20.9 µM (active) in test [17]; 6.62 µM (active) in test [7]; 16.6 µM (active) in test [8]; 16.6 µM (active) in test [11]; 26.4 µM (active) in test [18]. Further, in test [6], the Potency result was “inactive”.

Regarding `CC1(C)C(=O)N(CCN2CCC(C(=O)c3ccc(F)cc3)CC2)c2ccccc21`, the Potency in test [1] is 13.2 µM (active); in test [2], 10.5 µM (active); in test [3] it was 4.18 µM (active); in test [16] it was 7.43 µM (active); in test [13] it was 20.9 µM (active); in test [17], 16.6 µM (active). In addition, the Potency in test [7] was 13.2 µM (active); in test [11], 5.26 µM (active); in [18] it was 10.5 µM (active). Also, in test [6], the Potency entry was “inactive”.

As to `CC1Cc2ccccc2N1NC(=O)c1ccc(Cl)c(S(N)(=O)=O)c1` (stereo not drawn), the Potency entry in test [1], in test [10], in [2], in test [15], in [17] and in [8] was “inactive” in each case. Further, the Potency result in [18] was “inactive”. For the same compound, in [13], the Potency is 16.6 µM (active).

As a reminder, the viability is a read-out of living cells in per cent, often relative to untreated cells. `COC(=O)C1=C(C)NC(C)=C(C(=O)OCCCN2CCC(c3ccccc3)(c3ccccc3)CC2)C1c1cccc([N+](=O)[O-])c1` (stereo not drawn): the Potency result in test [1], in test [2], in [3], in test [15], in [19] and in test [14] was “inactive” each time. Also, the Potency result in [6] and in test [9] was “inactive” each time. Also, the Potency in [17] was 20.9 µM (active); in test [8], 3.32 µM (active). Also, the viability in test [12] is 122%.

For the compound `O=P(O)(O)C(O)(Cn1ccnc1)P(=O)(O)O`, the Potency entry in test [1], in test [2], in [3], in test [4], in [15] and in test [16] was “inactive” in each case. For the same compound, the Potency result in test [17], in test [14], in test [6], in test [7], in test [11] and in [18] was “inactive” throughout. Also, the viability in test [12] was 138%.

With `CCC1=C(C)CN(C(=O)NCCc2ccc(S(=O)(=O)NC(=O)NC3CCC(C)CC3)cc2)C1=O` (stereo not drawn), the Potency result in [1], in test [2], in test [3], in test [20], in [4] and in [19] was “inactive” in each case. Also, the Potency entry in test [13], in test [17], in [6], in [7], in test [8] and in [11] was “inactive” each time. Also, the Potency result in test [18] is “inactive”.

As for `O=C(O)c1cccnc1Nc1cccc(C(F)(F)F)c1`, the Potency result in [1], in test [2], in test [3], in test [19], in [16] and in test [13] was “inactive” throughout. Moreover, the Potency result in test [17], in [6], in test [7], in [8], in [9] and in test [18] was “inactive” in each case. In addition, the viability in test [12] was 127%.

Turning to `N=C(N=C(N)N)N1CCOCC1`, the Potency result in test [1], in [2], in [3], in test [19], in test [16] and in [14] was “inactive” in each case. Besides, the Potency entry in [6], in test [8] and in test [18] was “inactive” in each case. Moreover, the Potency in test [13] is 10.5 µM (active).

`CCOC(=O)c1c(C)n(C)c2ccc(O)cc12`: the Potency result in [1], in test [2], in test [3], in test [4], in test [15] and in test [16] was “inactive” throughout. For the same compound, the Potency entry in test [17], in test [14], in [6], in [7] and in [18] was “inactive” each time. For the same compound, the Potency in [8] and in test [11] was 3.72 µM (active) in each case. In test [12], the viability is 121%.

As for `Cc1nc(-c2ccc(OCC(C)C)c(C#N)c2)sc1C(=O)O`, the Potency entry in [1], in [2], in test [3], in test [19], in [16] and in test [13] was “inactive” throughout. The Potency entry in test [6], in test [8] and in test [18] was “inactive” throughout. Moreover, the Potency was 6.62 µM (active) in test [5] and 2.96 µM (active) in test [15].
